# Assay results from PubChem BioAssay AID489037 (National Center for Advancing Translational Sciences (NCATS), 2010).
# Inconclusive results are not listed. Activity calls are given as the source filed them. Calls follow the shape of the dose curve; as a rule, active = well fitted inhibition curve with a large enough effect; inconclusive = small, poorly fitted or top-dose-only effect, or effect the other way; inactive = no such curve, though single readings can be large or run the other way.
# Biological target: Nuclear receptor ROR-gamma (Mus musculus) (UniProt P51450)
# Test: Secondary confirmation assay for inhibitors of ROR gamma transcriptional activity
# Settings: Drosophila S2 Gal4-RORgamma UAS-luciferase reporter, 20 h; series mostly up to 92.2 µM
# Description: NIH Molecular Libraries Probe Production Network [MLPCN] NIH Chemical Genomics Center [NCGC] MLPCN Grant: R03 DA026211-01 Assay Provider: Dan Littman, New York University Keywords: NIH Roadmap, MLPCN, MLI, MLSMR, qHTS, NCGC, qHTS, nuclear hormone receptor, retinoic acid-related orphan receptor, ROR gamma Assay Overview: The retinoic acid-related orphan receptor (ROR) gamma is a transcription factor that has a central role in the differentiation of Th17 cells, a subset of T helper cells that secrete the inflammatory cytokines IL-17, IL-17F, and IL-22. Th17 cells have been implicated in graft versus host disease, autoimmune disease and asthma. ROR gamma is induced in naive T helper cells in the presence of TGF-beta combined with IL-6, IL-21, or IL-23, and thereafter directs the expression of the Th17 lineage cytokines. To study the mechanism of action of ROR gamma, an insect cell-based assay was screened. This Drosophila Schneider cell line was stably transfected with two vectors: a gene expressing a fusion of the Gal4 DNA binding domain and ROR gamma transactivation domain under the control of the metallothionine promoter and a Photinus luciferase reporter regulated by the Gal4 binding site enhancer, UAS. […] Small molecule inhibitors of ROR gamma activity are detected by a decrease in luciferase reporter activity.
# Assay Protocol Summary: For screening, 600 cells in 4 uL/well were dispensed into white solid 1536-well plates (Grenier) using a solenoid-based dispenser. Following transfer of 23 nL compound or DMSO vehicle by a pin tool, the plates were incubated 1 hr at ambient temperature, and 1 uL/well copper sulfate (700 uM final concentration) was added. The plates were centrifuged 15 s at 1000 RPM and incubated 20 hr at ambient temperature. After addition of 1.5 uL Photinus luciferase detection reagent, the plates were incubated 10 min at ambient temperature and then read by an ViewLux (Perkin Elmer) to detect luminescence. Keywords: NIH Roadmap, MLPCN, MLI, MLSMR, qHTS, NCGC, qHTS, nuclear hormone receptor, retinoic acid-related orphan receptor, ROR gamma
# Sequence of Nuclear receptor ROR-gamma (Mus musculus) (P51450 whole entry, looked up): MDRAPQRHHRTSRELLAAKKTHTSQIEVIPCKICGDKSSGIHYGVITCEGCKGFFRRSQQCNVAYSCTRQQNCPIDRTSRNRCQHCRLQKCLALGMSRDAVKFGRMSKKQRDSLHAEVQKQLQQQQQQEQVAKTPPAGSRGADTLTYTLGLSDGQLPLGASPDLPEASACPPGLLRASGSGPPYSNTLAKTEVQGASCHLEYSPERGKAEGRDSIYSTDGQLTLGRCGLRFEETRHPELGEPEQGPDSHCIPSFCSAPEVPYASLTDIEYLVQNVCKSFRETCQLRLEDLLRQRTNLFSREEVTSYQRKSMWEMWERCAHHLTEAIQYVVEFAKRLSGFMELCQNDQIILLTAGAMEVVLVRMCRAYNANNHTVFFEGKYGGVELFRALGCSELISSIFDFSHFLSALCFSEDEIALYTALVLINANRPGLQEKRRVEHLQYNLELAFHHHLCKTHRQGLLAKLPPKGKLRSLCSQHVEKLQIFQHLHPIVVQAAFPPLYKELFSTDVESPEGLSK
row,SMILES,Potency
1,CC1CCCN(C(=O)CC(c2ccccc2)c2ccc(O)cc2)C1 (stereo not given),inactive
2,Cc1ccc(Sc2cncc3sc(C(N)=O)cc23)cc1,0.204 µM (active)
3,CCn1cc(C(=O)O)c(=O)c2cnc(N3CCN(C(=S)NC(=O)c4ccccc4)CC3)nc21,11.5 µM (active)
4,COc1cc(O)c(C(CC(=O)N2CC(C)CC(C)C2)c2ccc3c(c2)OCCO3)c(OC)c1 (stereo not given),0.645 µM (active)
5,COc1cc(O)c(C(CC(=O)N2CCCC(COc3ccc(F)cc3)C2)c2ccc3c(c2)OCO3)c(OC)c1 (stereo not given),inactive
6,COc1cc(O)c(C(CC(=O)NC2CCCc3ccccc32)c2ccc3c(c2)OCO3)c(OC)c1 (stereo not given),inactive
7,COc1cc(O)c(C(CC(=O)N2CCCC(C)(C)C2)c2ccc3c(c2)OCO3)c(OC)c1 (stereo not given),5.12 µM (active)
8,COc1ccc(C)c(O)c1C(CC(=O)N1CCCC(C)C1)c1ccc2c(c1)OCO2 (stereo not given),40.7 µM (active)
9,COC(=O)Cn1c(CN2CCc3ccccc3C2)nc2c1c(=O)n(C)c(=O)n2C,6.45 µM (active)
10,COc1cc(O)c(C(CC(=O)NC2CCC(C)CC2)c2ccc3c(c2)OCO3)c(OC)c1 (stereo not given),inactive
11,COc1ccc(C(CC(=O)N2CCCC(C)C2)c2c(O)cc(OC)cc2OC)c(OC)c1 (stereo not given),inactive
12,C#CCOc1cc(OC)cc(OC)c1C(CC(=O)N1CCCC(C)C1)c1ccc2c(c1)OCO2 (stereo not given),9.11 µM (active)
13,CC(C)(C)c1ccc([S+](=O)([O-])Nc2ccccc2C(O)(C(F)(F)F)C(F)(F)F)cc1,16.2 µM (active)
14,O=C(NC(=S)Nc1nc(-c2ccccc2)cs1)c1cccnc1,5.12 µM (active)
15,COc1cc(O)c(C(CC(=O)N2CCCC(C)C2)c2ccc(C(C)C)cc2)c(OC)c1 (stereo not given),14.4 µM (active)
16,O=C(CCCN1C(=O)/C(=C/c2ccccc2Cl)SC1=S)Nc1cccnc1,1.82 µM (active)
17,COc1cc(O)c(C(CC(=O)N2CCCC(C#N)C2)c2ccc3c(c2)OCO3)c(OC)c1 (stereo not given),inactive
18,Cc1ccc(O)c(C(CC(=O)NC2CCCCC2)c2ccccc2)c1 (stereo not given),inactive
19,COc1cc(O)c(C(CC(=O)N2CCCC2)c2ccc3c(c2)OCO3)c(OC)c1 (stereo not given),inactive
20,COc1ccc(C(=O)/C=C/c2ccc(OC)cc2OC)c(O)c1,0.575 µM (active)

row,SMILES,Potency
1,CCOC(=O)Cn1c(CN2CCc3ccccc3C2)nc2c1c(=O)n(C)c(=O)n2C,5.75 µM (active)
2,CCOC(=O)c1sc(NC(=O)c2ccc(S(=O)(=O)N(C)C)cc2)nc1C,0.129 µM (active)
3,C=C1Nc2c(-c3ccc(F)cc3)cnn2C(N)=C1c1ccccc1,0.0911 µM (active)
4,COC(=O)c1ccc(OCC(=O)c2ccc(O)cc2O)cc1,0.363 µM (active)
5,COc1cc(O)c(C(CC(=O)N2CCCC(C)C2)c2ccc(OC)c(OC)c2)c(OC)c1 (stereo not given),9.11 µM (active)
6,COc1cc(O)c(C(CC(=O)N2CCOCC2)c2ccc3c(c2)OCO3)c(OC)c1 (stereo not given),inactive
7,COc1cc(O)c(C(CC(=O)Nc2cccc3ccccc23)c2ccc3c(c2)OCO3)c(OC)c1 (stereo not given),inactive
8,Cc1cc(C)c2sc(NC(=O)c3ccc(N4C(=O)CCC4=O)cc3)nc2c1,0.229 µM (active)
9,CCOc1ccc(C(CC(=O)N2CCCC(C)C2)c2c(O)cc(OC)cc2OC)cc1 (stereo not given),4.07 µM (active)
10,COc1cc(O)c(C(CC(=O)N2CCCC(C(=O)c3ccccc3)C2)c2ccc3c(c2)OCO3)c(OC)c1 (stereo not given),inactive
11,Cc1nn(-c2cc(C)c3ccccc3n2)c2c1C1C(C2)C1(C)C (stereo not given),3.63 µM (active)
12,CCOC(=O)C1CCN(CC(=O)Nc2cc(C)nn2-c2nc3ccccc3s2)CC1,5.75 µM (active)
13,COc1cc(O)c(C(CC(=O)N2CCCC(C)C2)c2ccc(C)cc2)c(OC)c1 (stereo not given),10.2 µM (active)
14,Cc1ccc(C)c(/C=N/n2cc(-c3ccccc3)[nH]c2=S)c1,0.575 µM (active)
15,COc1cc(O)c(C(CC(=O)N2CCCC(C)C2)c2cccc3ccccc23)c(OC)c1 (stereo not given),inactive
16,COc1cc(O)c(C(CC(=O)N2CCCC(CO)C2)c2ccc3c(c2)OCO3)c(OC)c1 (stereo not given),inactive
17,Cc1cc(C)n(-c2nc(SCC(=O)O)c3c4c(sc3n2)CCCC4)n1,9.11 µM (active)
18,COc1cc(O)c(C(CC(=O)N2CCCC(CN3CCCCC3)C2)c2ccc3c(c2)OCO3)c(OC)c1 (stereo not given),inactive
19,CCN(CC)c1ccc(/C=N/n2c(-c3ccccc3Br)n[nH]c2=S)cc1,1.62 µM (active)
20,COc1cc(OC)c(C(CC(=O)N2CC(C)CC(C)C2)c2ccc3c(c2)OCO3)c(OCC(N)=O)c1 (stereo not given),11.5 µM (active)
